# In PubChem BioAssay AID2553 (Johns Hopkins Ion Channel Center, 2010):
# Hit rate of the full screen: of about 310,000 compounds, about 3,300 (1.1%) were called active.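 Rule for the calls: active = B-score under library mean minus 3 SD, initial fluorescence not abnormally high, positive integrated signal ratio; inactive = the rest.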 The entries come from a sample that favours actives as a whole.
# Target: Short transient receptor potential channel 6 (Mus musculus) (UniProt Q61143)
# Experiment: mouse TRPC6 channel inhibitors, primary screen, cell-based, HEK293, membrane potential dye (AID 2553);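 for B-score: B-score derived from integrated fluorescence ratio over the kinetic read; more negative B-score means stronger inhibition of depolarization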
# Conditions: ACh-evoked depolarization, at 10 µM; stronger effect = lower value
# Short transient receptor potential channel 6 (Mus musculus), sequence (Q61143 whole entry, looked up): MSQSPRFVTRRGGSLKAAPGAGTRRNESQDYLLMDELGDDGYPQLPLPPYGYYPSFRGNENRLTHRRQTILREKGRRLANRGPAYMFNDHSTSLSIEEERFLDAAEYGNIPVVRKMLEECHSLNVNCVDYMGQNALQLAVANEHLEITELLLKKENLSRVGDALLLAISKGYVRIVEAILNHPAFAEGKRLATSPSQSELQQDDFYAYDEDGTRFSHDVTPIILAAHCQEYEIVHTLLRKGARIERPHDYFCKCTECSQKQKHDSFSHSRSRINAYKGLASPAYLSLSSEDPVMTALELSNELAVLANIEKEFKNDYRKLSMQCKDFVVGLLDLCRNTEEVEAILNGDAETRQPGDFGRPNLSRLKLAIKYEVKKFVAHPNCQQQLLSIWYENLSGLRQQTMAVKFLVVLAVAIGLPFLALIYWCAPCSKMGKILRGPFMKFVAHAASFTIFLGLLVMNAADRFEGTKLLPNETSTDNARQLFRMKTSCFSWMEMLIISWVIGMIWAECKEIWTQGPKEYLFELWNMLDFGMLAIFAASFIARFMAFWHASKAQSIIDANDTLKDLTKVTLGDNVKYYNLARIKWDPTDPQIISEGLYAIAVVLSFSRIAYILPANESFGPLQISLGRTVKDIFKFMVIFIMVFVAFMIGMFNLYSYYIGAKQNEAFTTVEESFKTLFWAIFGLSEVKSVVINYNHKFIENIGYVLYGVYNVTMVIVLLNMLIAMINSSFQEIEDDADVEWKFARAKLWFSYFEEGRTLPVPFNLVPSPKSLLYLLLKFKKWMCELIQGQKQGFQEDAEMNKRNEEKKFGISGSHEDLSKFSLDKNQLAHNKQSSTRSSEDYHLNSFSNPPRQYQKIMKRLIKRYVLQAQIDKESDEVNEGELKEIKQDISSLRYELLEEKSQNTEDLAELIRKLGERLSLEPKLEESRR
row,SMILES,B-score
1,Cc1nn(-c2ccc([N+](=O)[O-])cc2)c(N)c1-c1ccccc1,inactive
2,CC(C)c1ccc(OCC(O)CN2CCN(c3ccccn3)CC2)cc1 (stereo not given),inactive
3,O=C(NN1C(=O)C2C3C=CC(C3)C2C1=O)c1ccco1 (stereo not given),inactive
4,CSc1nnc(-c2ccc(C(F)(F)F)cn2)o1,inactive
5,CCNC(=S)NNC(=O)C1CCN(Cc2ccccc2)CC1,inactive
6,Cc1cc(-n2cnc(-c3cn(C)nc3C)n2)no1,inactive
7,Cc1nc(/N=C(\N)NC(=O)NC2CCCCC2)nc2ccccc12,inactive
8,Cc1ccccc1CSc1nnc(CCCCCNC(=O)OC(C)(C)C)o1,inactive
9,c1ccc(-n2nnnc2-c2cccnc2)cc1,inactive
10,O=C(O)c1ccccc1C(=O)Nc1ccccc1[N+](=O)[O-],inactive
11,O=C(Nc1cccc2ccccc12)N1CCN(Cc2ccc3c(c2)OCO3)CC1,inactive
12,CC(C)(C)n1nnnc1C(c1ccc2ncccc2c1)N1CCSCC1 (stereo not given),-11.5 (active)
13,Cc1ccc(NC(=S)Nc2ccc(F)cc2)cc1,inactive
14,COc1ccc(C(=O)N2CCc3cc(OC)c(OC)cc3C2c2cccc([N+](=O)[O-])c2)cc1 (stereo not given),inactive
15,N=c1n(CCc2ccccc2)c2ccccc2n1Cc1ccccc1F,-5.3 (active)
16,Cn1c(=NC(=O)c2cnccn2)sc2ccccc21,-6.66 (active)
17,CCC1=NN(C(=O)Cc2ccc([N+](=O)[O-])cc2)C(O)(c2ccc(Br)cc2)C1 (stereo not given),inactive
18,Cc1cc2c(cc1S(=O)(=O)CCC(=O)NCc1ccccc1)OCC(=O)N2,inactive
19,CCCc1cc(=O)oc2c(C)c(OC(C)C(=O)NCC(O)c3ccccc3)ccc12 (stereo not given),inactive
20,COc1cc(C2C(C(=O)c3cccs3)=C(O)C(=O)N2CCN2CCOCC2)ccc1OCCC(C)C (stereo not given),inactive
21,CC(=O)c1c(O)cc2n(c1=O)-c1ccc(Cl)cc1C2(C)C,inactive
22,CC(C)(C)NCC(O)COc1cccc2[nH]c(=O)[nH]c12 (stereo not given),inactive

row,SMILES,B-score
1,O=C(NCCc1c[nH]c2ccccc12)c1cccc(Br)c1,inactive
2,O=C(NCCCn1ccnc1)C(=O)NCC1OCCN1S(=O)(=O)c1cc(F)ccc1F (stereo not given),inactive
3,CCN(CC)CCNc1nc(-c2ccc(OC(F)F)cc2)c(C)s1,-6.16 (active)
4,Cc1ccc(NC(=O)CN(C)Cc2ccc(F)cc2)c([N+](=O)[O-])c1,inactive
5,O=C(COc1ccccc1)Nc1ccc(N2CCN(C(=O)c3cccs3)CC2)cc1,inactive
6,COc1ccccc1N1CC(C(=O)Nc2nnc(SCC(=O)NC(C)C)s2)CC1=O (stereo not given),inactive
7,O=[N+]([O-])c1ccccc1Nc1ccc(O)cc1,-5.49 (active)
8,CCOc1nc(NCCN2CCOCC2)nc(Nc2ccc(C)cc2)n1,-5.49 (active)
9,CS(=O)(=O)N(CC(O)Cn1c2ccccc2c2ccccc21)c1cccc2ccccc12 (stereo not given),inactive
10,CC(C)(C)CN1CCNC(=O)C1CC(=O)NC1Cc2ccccc2C1 (stereo not given),inactive
11,CCOC(=O)CCc1c(C)c(C#N)c2[nH]c3ccccc3n2c1=O,inactive
12,COCC(=O)Nc1cc(C(=O)OC)cc(C(=O)OC)c1,inactive
13,COc1ccccc1C(=O)Nc1ccc(Nc2ccccc2)cc1,inactive
14,CCc1ccc(N(C(=O)c2csnn2)C(C(=O)NC2CCCCC2)c2cccnc2)cc1 (stereo not given),inactive
15,O=S(=O)(c1cccc(Cn2nnc(-c3ccc(F)cc3)n2)c1)N1CCOCC1,-5.77 (active)
16,COCCCNCCOCCOc1ccc(Cl)cc1Br,inactive
17,Cc1cccn2c(=O)c3cc(C#N)c(=O)n(CCCN4CCOCC4)c3nc12,-15.8 (active)
18,CCN(Cc1ccncc1)C(=O)c1cccc(S(=O)(=O)N2CCOCC2)c1,inactive
19,O=S(=O)(NCc1ccc(Cl)cc1Cl)c1cccs1,inactive
20,O=C(CN1CCCCCC1)N1c2ccccc2Sc2ccc(C(F)(F)F)cc21,-5.15 (active)
21,CC1CC(C)CN(CCOc2cccc3ccccc23)C1 (stereo not given),inactive
22,Cc1ccc(C(O)P(=O)(OC(C)C)c2ccc(N(C)C)cc2)cc1 (stereo not given),inactive

row,SMILES,B-score
1,CCOC(=O)c1sc(N(Cc2ccccc2)C(=O)CN2C(=O)CN(C)C2=O)nc1C,inactive
2,O=[N+]([O-])c1ccccc1/C=C/CN1CCCC(CO)C1 (stereo not given),inactive
3,Fc1ccccc1Cn1cnc(NC(=S)NCCc2ccccc2)n1,inactive
4,O=C(Cn1cc(-c2nnnn2-c2ccc(Cl)cc2)c(=O)c2ccccc21)c1ccccc1,inactive
5,O=S(=O)(Cc1nnnn1-c1ccccc1)c1ccccc1,inactive
6,CCc1ccc(NC(=O)Cn2nc(C)c([N+](=O)[O-])c2C)cc1,inactive
7,O=C(c1ccc(CS(=O)(=O)c2ccccc2)o1)N1CCN(c2ccccc2)CC1,inactive
8,Cn1c(S(=O)(=O)O)nc2ccccc21,inactive
9,COC(=O)c1ccccc1NC(=O)C1CCN(S(=O)(=O)c2cc(OC)ccc2OC)CC1,-5.1 (active)
10,N=c1c2c3c(sc2ncn1N)CCCC3,inactive
11,COc1ccccc1C1CCN(c2ccc([N+](=O)[O-])cn2)CC1,inactive
12,CCOC(=O)C1CCN(Cc2c(C(=O)N3CCOCC3)nc3c(C)cccn23)CC1,inactive
13,Cc1ccc(NC(=O)COC(=O)CNC(=O)c2ccc(Cl)cc2Cl)cc1S(=O)(=O)N1CCOCC1,inactive
14,COc1ccc(Br)cc1/C=N/n1c(C)nnc1C,-5.36 (active)
15,CCn1c(C)cc(=O)cc1-c1ccc(Cl)cc1,inactive
16,N=c1c2c3c(sc2nc2n1CCCCC2)CCCC3,-10.6 (active)
17,O=C(CN1CCN(Cc2ccccc2)CC1)NC(c1ccccc1)c1ccccc1,inactive
18,Cn1nc(C(F)(F)F)c(-c2ccc(F)cc2)c1NC(=O)CSCC(=O)O,inactive
19,COc1cc2c(cc1OC)C(/C=C/c1ccco1)=NCC2,-5.37 (active)
20,CC(Nc1nc(N2CCOCC2)nc2ccccc12)c1ccccc1 (stereo not given),inactive
21,COc1cccc2c1OCC(CN1CCN(C3CCCCC3)C(CCO)C1)=C2 (stereo not given),inactive
